The list is not random: actives were taken first. Their share in the collection is about 2.3%.
Rango complex inh – inhibitors of Rango-importin beta complex formation; Potency, µM (highest dose often 92.2 µM), inactives show at the top dose inhibition of complex formation; hit rate 0.031% among 340,000; Q14974; Rango CFP/YFP FRET sensor + importin beta, 45 min; calls by dose curve;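 further: 0% = DMSO wells and 100% = buffer wells lacking importin beta; nearly all actives have a fitted effect of over 15% in size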
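Inhibition scored from the CFP 486 nm/YFP 530 nm FRET ratio 45 min after adding 0.125 microM importin beta to 50 nM Rango biosensor preincubated 5 min with compound (room temperature, PBS with DTT, Tween-20, BSA). No-importin wells as positive control.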
Nrf2 activator – activates Nrf2 signaling; AREc32 ARE-luciferase reporter (MCF7-derived line), luminescence, 24 h; AID 624171; hit rate 0.31% among 410,000; Potency, µM (series often up to 46.1 µM), inactives show at the top dose activation, usual class: activators; further: % of control where 0% means no effect; nearly all actives have a fitted effect of over 65% in size
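AREc32_Fluc, 1000 cells/well, OPTI-MEM + 5% FBS, o/n 37 deg C 5% CO2; 23 nL cpd by pin tool, 24 hr; Steady-Glo 30 min RT, luminescence.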
A549 tox – A549 cytotoxicity, counter-screen for Nrf2 inhibitors | Potency, µM (series often up to 46 µM), inactives show at the top dose activity change, negative = cytotoxicity, most hits filed as inhibitors | A549 ARE-Fluc cells, CellTiter-Fluor viability, 18-24 h | AID 504648 | hit rate 0.16% among 390,000; further: on the % scale 0 is the no-effect control and ±100 the full control effect
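A549 ARE_Fluc cells in 5% FBS OPTI-MEM were exposed to compounds in concentration-response for 18-24 h at 37 deg C. Viability was read by CellTiter-Fluor fluorescence (Ex 405/Em 525) after 30 min, before the luciferase read.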
Nrf2 inh – inhibitors of Nrf2 signaling. hit rate 2.1% among 360,000. Potency, µM (top dose mostly 46 µM), inactives show at the top dose activity change, negative = inhibition, hits mostly inhibitors. AID 504444. A549 ARE-Fluc reporter, luciferase luminescence, 18-24 h; further: on the % scale 0 is the no-effect control and ±100 the full control effect; nearly all actives have a fitted effect of over 60% in size
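A549 ARE_Fluc cells, 5000/well, 5% FBS OPTI-MEM; compounds in dose-response, 18-24 h at 37 °C/5% CO2; CellTiter-Fluor viability read (Ex 405/Em 525), then BugLite luciferase luminescence = Nrf2 activity.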
Rango release inh – inhibitors of RanGTP-induced Rango-importin beta complex dissociation; O95149+P62826; Biochemical FRET Rango-importin beta, RanGTP-induced dissociation; Potency, µM (top dose mostly 46.1 µM), without a hit: at the highest dose activity change, negative = inhibition; hit rate 0.071% among 340,000; calls by dose curve; further: % of control where 0% means no effect; nearly all actives have a fitted effect of over 45% in size
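Rango FRET biosensor (snurportin-1 IBB flanked by N-terminal EYFP and C-terminal CFP10) at 0.1 uM, with 0.25 uM importin beta in PBS, 1mM DTT, 0.02% Tween-20, 0.1% BSA. 0.6 uM Ran, 2mM GTP and 0.2 uM RCC1 were then added for 45 min at room temperature. Inhibition read as loss of FRET rise.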
Active calls of the source: *; ? = inconclusive; . = no result given. Unless noted, the call rests on the fitted dose curve; in most records, active means well fitted curve in the direction sought with a large enough effect; inconclusive means small, poorly fitted or top-dose-only effect, or another doubt; inactive means no such curve, though single readings can be large; an effect the other way counts as inactive or inconclusive. Potency means the concentration at half of the fitted maximal effect.

SMILES | Rango complex inh | Nrf2 activator | A549 tox | Nrf2 inh | Rango release inh
CCCn1nc([N+](=O)[O-])c(C(C#N)c2nc3ccccc3s2)c(Cl)c1=O (centres undefined) | 0% | ? | 13µM* | ? | -3%
Cc1cccc(N2CCN(S(=O)(=O)c3ccc4c(c3)C(C(C)C)C(=O)N4)CC2)c1C (centres undefined) | . | 0% | -2% | 13µM* | .
CC(=O)Nc1ccc(Nc2ncnc3c2c(-c2ccccc2)cn3-c2ccc(C)c(Cl)c2)cc1 | . | -1% | -8% | . | .
CC(C)(C)OC(=O)CC(=O)NNC(=O)c1cc2ccccc2[nH]1 | . | . | -6% | -15% | .
N#Cc1ccc(C(=O)NCC(=O)OC(C(=O)Nc2cc(C(F)(F)F)ccc2Cl)c2ccccc2)cc1 (centres undefined) | . | . | 17% | 9% | .
Cc1nc(N2CCC(C)CC2)c2c(C)c(C(=O)Nc3cccc(C(F)(F)F)c3)sc2n1 | -6% | 0% | ? | ? | -7%
O=C(Nc1cc(-c2nc3ncccc3o2)ccc1Cl)c1cccs1 | 0% | 6.3µM* | -8% | -2% | -17%
O=[N+]([O-])c1ccc(-c2ccc(S(=O)(=O)N3CCOCC3)cc2)cc1 | -2% | -1% | -2% | 0% | -1%
CCC(Oc1ccc(F)cc1)C(=O)Nc1nc(-c2ccc(F)cc2)ns1 (centres undefined) | . | -1% | ? | 16µM* | .
COC(=O)c1sccc1NC(=O)c1ccccc1 | -3% | 7.1µM* | 1% | ? | 17%
COc1ccc(Nc2nc(C#N)nc(NC3CCCC3)n2)cc1 | . | . | -3% | ? | .
O=C(Nc1ccc(S(=O)(=O)N2CCCC2)cc1)C1CCN(S(=O)(=O)c2ccc(F)cc2)CC1 | -3% | 3% | 0% | 23µM* | -8%
Cc1ccc(CCS(=O)(=O)c2ccc(C(C)(C)C)cc2)cn1 | 1% | -1% | -4% | 8.2µM* | 3%
O=C1CCc2cc([S+](=O)([O-])NC3CCOCC3)ccc2N1 | . | . | 0% | 0% | .
CCN(CC)S(=O)(=O)c1ccc2c(c1)N(CC(=O)N1CCN(c3cccc(Cl)c3)CC1)C(=O)CO2 | . | 5% | -9% | . | .
CCCN(C(=O)Cn1ncc2c1-c1ccccc1OC2)c1cccc(C)c1 | . | 6% | 2% | -19% | .
COC(=O)c1ccsc1NC(=O)CCS(=O)(=O)c1ccc(Cl)cc1 | ? | 16µM* | -2% | 3% | -6%
COc1ccc(C(=O)c2sc3nc(C)cc(-c4cccs4)c3c2N)cc1OC | ? | 0% | 4% | 10µM* | ?
Cc1ccc(-c2csc(N3CCC(C(N)=O)CC3)n2)cc1 | -3% | 3% | 9% | 9% | 7%
O=C(NNC(=O)c1sc2cccc(Cl)c2c1Cl)NC1CCCCC1 | -5% | -1% | -12% | 9.2µM* | -5%
O=C(CSc1nnc2scc(-c3ccccc3)n12)Nc1ccc(Cl)cc1 | . | 0% | 1% | 4% | .
Cc1cccc(CC(Cc2nc3ccccc3[nH]2)c2nc3ccccc3[nH]2)c1 (centres undefined) | 1% | 12% | ? | 26µM* | 5%
O=C(Nc1cccc(F)c1)N1CCCC(CNS(=O)(=O)Cc2ccccc2)C1 (centres undefined) | -3% | 0% | -9% | 1% | -1%
Cn1nc(C(F)(F)F)c(-c2ccc(Br)cc2)c1NC(=O)Nc1ccc(F)cc1F | -1% | 8% | ? | ? | -2%
Cc1ccc(-c2csc(=S)n2CC(=O)OCC(=O)NCc2ccco2)cc1 | ? | 16% | -19% | 18µM* | -10%
SMILES | Rango complex inh | Nrf2 activator | A549 tox | Nrf2 inh | Rango release inh
CCOc1ccc(CCN2C(=O)C(=O)N([C@@H](Cc3ccccc3)CN3CCC[C@H]3CN3C(=O)C(=O)NC[C@@H]3Cc3ccccc3)C[C@@H]2Cc2ccc(O)cc2)cc1 | . | 0% | . | . | .
CSc1ncc(C(=O)Nc2c(C)cccc2C)c(-c2ccccc2)n1 | . | 1% | 2% | ? | .
CNc1c2cccc(C)c2nc2c(C(=O)NCCN(C)C)cccc12 | ? | -2% | 4.6µM* | 1.5µM* | ?
O=C1CCCN1c1ccc(S(=O)(=O)NCCOc2ccccc2)cc1 | -2% | 0% | -11% | 13µM* | 18%
Cc1cc2c(s1)c1cnn(Cc3cccc(Cl)c3)c(=O)c1n2C | . | . | -4% | ? | .
O=C(Cc1cccc(C(F)(F)F)c1)Nc1cc(S(=O)(=O)N2CCOCC2)ccc1N1CCCC1 | -5% | 14% | -9% | -35% | 13%

Screening data (PubChem BioAssay)
